This is an account of results in PubChem BioAssay (Tox21).

The structures appear in SMILES notation. Values without a mark were called inactive. Records with an inconclusive call do not appear. Activity calls are given as the source filed them. Unless noted, the call rests on the fitted dose curve; in most records, active means well fitted curve in the direction sought with a large enough effect in the repeat runs; inconclusive means weak or mixed curves; inactive means no such curve, though single readings can be large; an effect the other way counts as inactive or inconclusive.

Experiment [1] addresses Androgen receptor (Homo sapiens) (UniProt P10275). Put plainly: qHTS assay to identify small molecule antagonists of the androgen receptor (AR) signaling pathway using the MDA cell line in the presence of 0.5 nM R1881 (AID 1259243). Further: nearly all actives have a fitted effect of over 50% in size. Further: potency means the concentration at half of the fitted maximal effect. In a few lines: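 MDA-kb2 cells (MMTV-luciferase, responsive to AR and GR) at 3,000/well, rested 5 h at 37C, 0% CO2, then given compounds plus 0.5 nM R1881 (final) for 16 hr. Luciferase read with ONE-Glo after 30 min at room temperature.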

Experiment [2] deals with Estrogen receptor (Homo sapiens) (UniProt P03372). Kind of experiment: qHTS assay to identify small molecule antagonists of the estrogen receptor alpha (ER-alpha) signaling pathway using the BG1 cell line in the presence of 0.1 nM 17-beta-estradiol (AID 1259244). Further: nearly all actives have a fitted effect of over 50% in size. Further: potency means the concentration at half of the fitted maximal effect. In a few lines:
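VM7Luc4E2 cells (endogenous full-length ER-alpha, 4×ERE-luciferase), kept 5 days in phenol red-free, charcoal-stripped FBS medium; 4,000 cells/well. Compounds added with 0.1 nM (final) 17beta-estradiol, 22 hr at 37C; luminescence read with ONE-Glo after 30 min.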
For orientation: qHTS replaces the single test concentration by a dilution series.

Experiment [3] in a line: qHTS assay to identify small molecule HDAC inhibitors (AID 1259364). Further: nearly all actives have a fitted effect of over 45% in size. Further: potency means the concentration at half of the fitted maximal effect. On activity change, negative = inhibition: top concentration of the series differs between compounds. A digest of the protocol:
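Wild-type HCT-116 cells, plated overnight at 37 C, exposed to compounds 2 hr at 37 C; luminogenic HDAC-Glo substrate then added 30 min at room temperature. Luminescence reports relative endogenous class I/II HDAC activity.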

Experiment [4] is described as follows: qHTS assay to identify small molecule agonists of the sonic hedgehog signaling (Shh) pathway - cell viability counter screen (AID 1259366). Further: nearly all actives have a fitted effect of over 50% in size. Further: potency means the concentration at half of the fitted maximal effect. A digest of the protocol:
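Cytotoxicity counter screen run in the same wells as the Shh reporter assay. NIH/3T3 cells carrying a Gli1 response element–driven luciferase were treated with DMSO-dissolved compounds for 24hr, and live-cell protease activity was measured with CellTiter-Fluor.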

Experiment [5] can be described thus: qHTS assay to identify small molecule antagonists of the sonic hedgehog signaling (Shh) pathway - cell viability counter screen (AID 1259367). Further: nearly all actives have a fitted effect of over 55% in size. Further: potency means the concentration at half of the fitted maximal effect. In a few lines: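 After a 4 hr settling period, 3T3 Gli1-Luc cells were treated with DMSO-dissolved chemicals and conditioned medium, kept 24 hr at 37C in 5% CO2, and assayed for viability by CellTiter-Fluor fluorescence following 1 hr reagent incubation.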

Experiment [6] is described as follows: qHTS assay to identify small molecule agonists of the sonic hedgehog signaling (Shh) pathway (AID 1259368; calls by dose curve;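 further: NIH/3T3-derived 3T3Gli1-Luc cells carrying a stable Gli1-driven firefly luciferase reporter; series mostly up to about 92 µM; nearly all actives have a fitted effect of over 15% in size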). In a few lines:
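NIH/3T3-derived 3T3Gli1-Luc cells with stably integrated Gli1-driven firefly luciferase, 2,000 cells/well, compounds added after 4 hr. Incubated 24 hr at 37C, 5% CO2; luminescence read after 30 min with luciferase reagent at room temperature.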

The nature of experiment [7]: qHTS assay to identify small molecule antagonists of the sonic hedgehog signaling (Shh) pathway (AID 1259369; calls by dose curve; further: nearly all actives have a fitted effect of over 45% in size; further: potency means the concentration at half of the fitted maximal effect). A digest of the protocol: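 NIH/3T3-derived Gli1-Luc reporter cells plated 4 h, dosed with compound, then stimulated with conditioned medium for 24 h at 37 C. Firefly luciferase luminescence read after 30 min with detection reagent at room temperature.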
Experiment [8] concerns the target Estrogen receptor beta (Homo sapiens) (UniProt Q92731). Put plainly: qHTS assay to identify small molecule agonists of the estrogen receptor beta (ER-beta) signaling pathway (AID 1259377; active means well fitted activation curve with a large enough effect in the signal ratio in the repeat runs, not every such curve was filed as active; the % refers to the signal ratio). In a few lines:
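HEK293T ER-beta-UAS-bla; 2% charcoal-stripped FBS; cells pre-incubated 6 hr, compound 16 hr, 37C/5% CO2; LiveBLAzer B/G FRET substrate 2 h RT; fluorescence intensity read.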

A short description of experiment [9]: qHTS assay to identify small molecule HDAC inhibitors - cell viability counter screen (AID 1259365). Further: series mostly up to about 92 µM; nearly all actives have a fitted effect of over 50% in size. In a few lines:
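Luminescence from CellTiter-Glo, developed 30min at room temperature, reports viability of wild-type HCT-116 cells treated 2hr with compounds at 37 C and 5% CO2 after overnight plating.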

The nature of experiment [10]: qHTS assay to identify small molecule phospholipidosis (PLD) inducers (AID 1259344; active means well fitted curve in the direction sought with a large enough effect; an effect the other way counts as inactive or inconclusive). In a few lines:
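HepG2 cells grown on collagen I take up LipidTOX Red while exposed to compound for 24 h; after fixation they are imaged at 20x and pit metrics are extracted.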
On the % scale 0 is the no-effect control and ±100 the full control effect.

Sequence of Estrogen receptor beta (Homo sapiens) (Q92731 whole entry, looked up): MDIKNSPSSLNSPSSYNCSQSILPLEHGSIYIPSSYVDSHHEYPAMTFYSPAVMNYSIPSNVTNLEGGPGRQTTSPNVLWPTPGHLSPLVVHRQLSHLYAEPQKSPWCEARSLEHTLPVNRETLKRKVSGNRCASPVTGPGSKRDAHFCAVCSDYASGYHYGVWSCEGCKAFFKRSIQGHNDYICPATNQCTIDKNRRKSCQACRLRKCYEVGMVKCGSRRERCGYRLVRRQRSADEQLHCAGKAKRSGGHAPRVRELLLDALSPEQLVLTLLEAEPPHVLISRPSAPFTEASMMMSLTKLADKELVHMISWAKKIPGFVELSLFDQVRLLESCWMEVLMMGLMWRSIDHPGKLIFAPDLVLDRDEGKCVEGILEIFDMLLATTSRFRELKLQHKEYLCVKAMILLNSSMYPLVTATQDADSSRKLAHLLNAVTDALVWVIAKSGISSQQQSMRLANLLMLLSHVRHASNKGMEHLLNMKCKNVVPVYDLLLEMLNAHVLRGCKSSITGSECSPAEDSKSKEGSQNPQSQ
Sequence of Estrogen receptor (Homo sapiens) (P03372 whole entry, looked up): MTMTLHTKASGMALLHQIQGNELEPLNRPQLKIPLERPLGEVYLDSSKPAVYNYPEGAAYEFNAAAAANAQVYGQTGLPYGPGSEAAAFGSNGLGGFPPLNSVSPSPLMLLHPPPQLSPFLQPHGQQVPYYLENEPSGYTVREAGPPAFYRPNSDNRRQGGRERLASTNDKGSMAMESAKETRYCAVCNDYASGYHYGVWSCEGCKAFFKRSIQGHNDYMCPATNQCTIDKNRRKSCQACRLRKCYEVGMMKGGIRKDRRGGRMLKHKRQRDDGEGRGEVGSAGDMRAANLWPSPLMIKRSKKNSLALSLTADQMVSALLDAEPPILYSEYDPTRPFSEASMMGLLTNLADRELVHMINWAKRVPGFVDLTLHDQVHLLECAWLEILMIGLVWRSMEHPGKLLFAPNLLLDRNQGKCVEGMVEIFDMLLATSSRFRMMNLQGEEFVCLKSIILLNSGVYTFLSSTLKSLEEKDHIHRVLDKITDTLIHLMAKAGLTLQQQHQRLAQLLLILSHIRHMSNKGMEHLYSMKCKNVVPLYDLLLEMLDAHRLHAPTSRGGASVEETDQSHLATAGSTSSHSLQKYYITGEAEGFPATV
Sequence of Androgen receptor (Homo sapiens) (P10275 whole entry, looked up): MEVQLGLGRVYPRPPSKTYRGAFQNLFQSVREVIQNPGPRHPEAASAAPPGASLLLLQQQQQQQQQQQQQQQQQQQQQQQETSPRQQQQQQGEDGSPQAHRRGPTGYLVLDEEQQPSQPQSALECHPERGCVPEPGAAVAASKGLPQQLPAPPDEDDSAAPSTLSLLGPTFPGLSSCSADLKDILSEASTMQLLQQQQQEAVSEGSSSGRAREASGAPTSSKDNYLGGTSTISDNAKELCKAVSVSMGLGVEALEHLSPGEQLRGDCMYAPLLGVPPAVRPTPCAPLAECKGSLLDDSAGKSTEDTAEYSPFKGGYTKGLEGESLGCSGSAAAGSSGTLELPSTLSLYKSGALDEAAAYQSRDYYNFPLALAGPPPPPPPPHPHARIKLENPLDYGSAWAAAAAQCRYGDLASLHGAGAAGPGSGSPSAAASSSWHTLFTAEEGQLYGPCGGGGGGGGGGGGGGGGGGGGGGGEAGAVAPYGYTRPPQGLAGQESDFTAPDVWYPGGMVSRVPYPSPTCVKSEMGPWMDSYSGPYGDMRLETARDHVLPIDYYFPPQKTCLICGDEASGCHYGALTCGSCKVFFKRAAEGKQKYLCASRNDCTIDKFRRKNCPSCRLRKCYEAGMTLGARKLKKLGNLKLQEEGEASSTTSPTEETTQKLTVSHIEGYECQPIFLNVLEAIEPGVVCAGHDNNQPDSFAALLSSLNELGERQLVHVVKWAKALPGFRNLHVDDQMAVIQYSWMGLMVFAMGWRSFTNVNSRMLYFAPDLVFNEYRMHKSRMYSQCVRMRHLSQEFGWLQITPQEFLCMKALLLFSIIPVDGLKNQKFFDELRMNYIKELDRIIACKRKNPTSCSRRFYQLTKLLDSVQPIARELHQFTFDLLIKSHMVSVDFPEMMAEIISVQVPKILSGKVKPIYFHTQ

`O=C1C=CC(=O)N1c1ccccc1`: the Potency in experiment [1] was 30.6 µM (active); in [2] it was 61.1 µM (active); in experiment [3], 27.3 µM (active); in [4] it was 9.69 µM (active); in experiment [5] it was 12.2 µM (active); in [7], 6.11 µM (active). Moreover, the Potency result in [6] and in [8] was “inactive” throughout.

As for `CCCCCCCCC(C)=O`, the Potency result in experiment [1], in [2], in experiment [3], in experiment [9], in experiment [5] and in experiment [6] was “inactive” throughout. Also, the Potency result in experiment [7] is “inactive”.

In the case of `CCCCCCS`, the Potency result in experiment [1], in [2], in experiment [3], in experiment [9], in experiment [5] and in experiment [6] was “inactive” throughout. The Potency entry in experiment [7] and in experiment [8] was “inactive” in each case.

For the compound `CO[Si](CCC1CCC2OC2C1)(OC)OC` (centres undefined), the Potency result in experiment [1], in experiment [2], in experiment [3], in [9], in [5] and in experiment [6] was “inactive” each time. For the same compound, in experiment [7], the Potency result was “inactive”.

On to `C=C1C(C)(C)[C@@]2(Cl)C(Cl)[C@]1(Cl)C(Cl)(Cl)C2(Cl)Cl` (some centres undefined), for which the values for the Potency in [1] and in [7] were 60 µM (active) and 21.3 µM (active), respectively. Moreover, the Potency entry in experiment [2], in experiment [3], in experiment [9], in experiment [5] and in experiment [6] was “inactive” throughout.

For the compound `C=C(C)CCCC`, the Potency entry in [1], in [2], in [3], in experiment [9], in experiment [4] and in experiment [5] was “inactive” in each case. The Potency result in [6] and in [8] was “inactive” throughout.

For the compound `O=CC1CC1`, the Potency result in experiment [1], in [2], in [3], in experiment [9], in [4] and in experiment [5] was “inactive” in each case. The Potency entry in [6], in experiment [7] and in [8] was “inactive” in each case.

Regarding `CCCCOCC`, the Potency result in experiment [1], in experiment [3], in experiment [9], in [4], in experiment [5] and in experiment [6] was “inactive” throughout. In addition, the Potency result in [7] and in [8] was “inactive” in each case.

In the case of `COC(=O)C1=C(C)NC(C)=C(C(=O)OCCCN2CCC(c3ccccc3)(c3ccccc3)CC2)C1c1cccc([N+](=O)[O-])c1` (centres undefined), the values for the Potency in experiment [1], in experiment [4] and in [7] were 21.1 µM (active), 26.6 µM (active) and 33.5 µM (active), respectively. Further, the Potency result in [3], in experiment [9] and in experiment [6] was “inactive” in each case.

As for `N#CSCSc1nc2ccccc2s1`, the Potency entry in experiment [1], in experiment [9] and in experiment [6] was “inactive” throughout. Moreover, the Potency in experiment [3] was 19.3 µM (active); in experiment [4] it was 10.9 µM (active); in [5] it was 24.3 µM (active); in [7] it was 1.93 µM (active).

`O=C(O)c1cccc(Cl)n1`: the Potency result in experiment [1], in experiment [3], in [9], in experiment [4] and in [6] was “inactive” each time. Moreover, the Potency in [7] was 30.6 µM (active).

Consider `CC1CCCCC1`, for which the Potency entry in experiment [1], in [3], in experiment [9], in experiment [4], in [5] and in experiment [6] was “inactive” each time. In addition, the Potency result in [7] and in experiment [8] was “inactive” in each case.

Regarding `N[C@@H](CSSC[C@H](N)C(=O)O)C(=O)O`, the activity, negative = inhibition in experiment [1] was 4.74% [at 0.349 µM]. Besides, the Potency result in experiment [10] was “inactive”. Besides, in experiment [3], the activity change, negative = inhibition is -1.21% [at 0.349 µM]. The activity change, negative = cytotoxicity in experiment [9] is 2.74% [at 0.349 µM]. Further, the activity change in [6] was -0.169% [at 0.349 µM, active compounds read high]. Also, the Potency in experiment [7] is 0.335 µM (active). For the same compound, the activation in experiment [8] is 5.41% [at 0.348 µM].

For `CCCC(O)C(O)CO` (centres undefined), the Potency result in experiment [1], in [3], in experiment [9], in experiment [4], in [5] and in experiment [6] was “inactive” each time. The Potency entry in experiment [7] is “inactive”.

As for `C[n+]1c2cc(N)ccc2cc2ccc(N)cc21` (tested in a mixture with another compound), in experiment [1], the Potency is 13.3 µM (active). The Potency entry in experiment [10], in experiment [3], in experiment [9] and in experiment [6] was “inactive” throughout.

Consider `CCc1cccc(CC)c1NC(=O)C(=O)O`, for which the Potency entry in experiment [1], in experiment [3], in experiment [9], in [5], in experiment [6] and in [7] was “inactive” each time.

Turning to `Clc1cc(Cl)c(-c2c(Cl)c(Cl)cc(Cl)c2Cl)cc1Cl`, the Potency result in [1], in experiment [3], in [9], in experiment [4], in [5] and in experiment [6] was “inactive” each time. Besides, the Potency result in experiment [7] and in experiment [8] was “inactive” throughout.

Consider `CC1(C)C(=O)N(Br)C(=O)N1Br`, for which the Potency result in [1], in [3], in [9], in [4], in experiment [5] and in experiment [6] was “inactive” each time. Further, the Potency result in experiment [7] is “inactive”.
